# Results as given in PubChem BioAssay AID588692 (Broad Institute, 2011).
# Among all 360,000 compounds or so, about 830 (0.23%) were called active.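 Rule for the calls: active = mean luciferase reporter signal, scaled so untreated is 0 and the glycosylation-blocking control 100, at or above a set limit in every replicate; inconclusive = mean reaches the limit but not every replicate does; inactive = mean below the limit.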 Many of the other results were omitted from the sample, so actives are more common in it than they were.
# Test: D54 reporter luminescence gain compounds – D54 ERlucT cells, set 2, N-linked glycosylation inhibitor project, primary screen (AID 588692);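 note: luciferase carries N-glycosylation sites so blocking glycosylation raises the light; 0% = median of neutral control wells and 100% = median of 100 nM tunicamycin wells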
# Conditions: D54 ERlucT glycosylation luciferase reporter, 24 h; at 12.5 µM; active compounds read high; percent of 100 nM tunicamycin response
row,SMILES,reporter increase
1,O=C1/C(=C\c2ccc(O)cc2)CCC1CNc1ccc(Cl)cc1 (centres undefined),10.4% (inactive)
2,O=C(COC(=O)Cn1cnc2ccccc2c1=O)NCc1ccccc1Cl,0.775% (inactive)
3,COc1ccc(CNC(=O)C[C@H]2C[C@H](C(=O)N3CCOCC3)[C@@]3(C)c4[nH]c5cc(CCC(=O)N(C)C)ccc5c4CCN3C2=O)cc1OC,1.84% (inactive)
4,CCN(CC(=O)Nc1c(F)cccc1F)C(=O)C1CCC1,0.369% (inactive)
5,Cc1cccc(C)c1OCCN1CCOCC1,-0.152% (inactive)
6,O=c1ccc2cc(S(=O)(=O)NCCCc3ccccc3)ccc2[nH]1,-0.159% (inactive)
7,COc1ccccc1CNC(=O)c1cc(-c2cc(F)ccc2OC)n[nH]1,0.448% (inactive)
8,O=C(CNCc1ccco1)Nc1cc(S(=O)(=O)N2CCOCC2)ccc1N1CCCC1,2.55% (inactive)
9,CCOC(=O)C1CCCN(Cc2nc(N)nc(Nc3ccc(C)cc3)n2)C1 (centres undefined),1.57% (inactive)
10,COc1ccccc1-c1nnc2n1N=C(c1ccc(OC(F)F)c(OCC3CC3)c1)CS2,5.65% (inactive)
11,CCc1c(C)n([O-])c2c([n+]1=O)CCCCC2,2% (inactive)
12,CCOC(=O)c1cc2cc(-c3c(C(=O)OCC)oc4cc(O)cc(O)c4c3=O)ccc2o1,-0.142% (inactive)
13,CC(=O)NC(c1ccccc1)c1nc(-c2ccccc2C)cs1 (centres undefined),11.9% (inactive)
14,CC[C@H](C)C(=O)N[C@H]1CCCN1C(=O)/C=C/c1ccccc1,-0.751% (inactive)
15,Cc1cccc(C)c1NC(=O)Nc1ccccc1-n1ccnc1,0.968% (inactive)
16,CSCCC(C(=O)NC1=NCCS1)N1C(=O)c2ccccc2C1=O (centres undefined),-0.003% (inactive)
17,CC(C)CCNC(=O)Cn1c(=O)oc2cc(S(=O)(=O)N3CC(C)CC(C)C3)ccc21 (centres undefined),114% (active)
18,COc1cc(OC)cc(C(=O)NCCCn2ccnc2)c1,-1.14% (inactive)
19,COc1cccc(C(NC(C)=O)c2nc(-c3ccccc3OC)cs2)c1 (centres undefined),62.8% (active)
20,O=C1C2C3C=CC(C3)C2C(=O)N1c1ccc(S(=O)(=O)Nc2nccs2)cc1 (centres undefined),-0.133% (inactive)
21,O=C(NCCN1CCOCC1)c1cc(Sc2cccc(Cl)c2)nc2ccccc12,-2.52% (inactive)
22,O=C1C(C=NCC2CCCO2)=C(O)c2ccccc21 (centres undefined),-4.51% (inactive)
23,CCN1C(=O)CS/C1=N\c1nccs1,0.352% (inactive)

row,SMILES,reporter increase
1,CCCc1nc2ccccc2c(C(=O)OCc2nnc(-c3cc(OC)c(OC)c(OC)c3)o2)c1CC,1.91% (inactive)
2,CN(C)S(=O)(=O)c1ccc(N2CCCC2)c(C(=O)Nc2cccc(F)c2)c1,48.8% (active)
3,NNC(=O)CNC(c1ccccc1)c1cc(Cl)ccc1NC(=O)c1ccccc1 (centres undefined),-3.39% (inactive)
4,Cc1ccc2nc(-c3ccncc3)cc(C(=O)Nc3ccncc3)c2c1,29.9% (active)
5,Cc1ccc(C(=O)Nc2ccc(NC(=O)c3cccs3)cc2)c(C)c1,47.6% (active)
6,Cc1[nH]nc(-c2ccc(OCc3cnn(-c4ccccc4)c3)cc2O)c1Oc1ccc(Cl)cc1,-4.08% (inactive)
7,COc1ccc(Cl)cc1NS(=O)(=O)c1cccc(C(=O)NC2CCC(O)CC2)c1 (centres undefined),-1% (inactive)
8,CC(=O)Nc1ccc(SCC(=O)NC(=O)c2ccc(Cl)cc2)cc1,-6.32% (inactive)
9,COc1ccc(C(C)C)cc1-c1ccc2nncn2c1,-0.123% (inactive)
10,CCCNC(=O)C1(C)CCCN(C(=O)c2cccc(OC(C)=O)c2C)C1 (centres undefined),-0.136% (inactive)
11,C[C@H](CO)N1C[C@H](C)[C@H](CN(C)CC2CC2)Oc2ccc(NC(=O)CCN3CCOCC3)cc2C1=O,1.29% (inactive)
12,O=C(NCc1ccc2c(c1)OCO2)c1cc([N+](=O)[O-])ccc1N1CCOCC1,25.7% (active)
13,COc1ccc([C@@H]2[C@@H]3C(=O)N(C(C)(C)C)C(=O)[C@@H]3[C@]3(Cc4ccccc4)C(=O)N(c4cccc(Br)c4)C(=O)N23)cc1,36.7% (active)
14,CCN(C(=O)c1cc([N+](=O)[O-])ccc1NCc1cccnc1)c1ccccc1,-2.09% (inactive)
15,CC(C)c1ccc(NC(=O)CCN2C(=O)c3ccc([N+](=O)[O-])cc3C2=O)cc1,1.26% (inactive)
16,Cc1cc(S(=O)(=O)c2cc3ccc(O)c(C)c3oc2=O)ccc1F,1.14% (inactive)
17,Cn1cnc2c1c(=O)n(Cc1ccccc1C#N)c(=O)n2C,1.69% (inactive)
18,COc1ccc(N2CCN(S(=O)(=O)c3cc4c5c(c3)C(C)C(=O)N5CCC4)CC2)cc1 (centres undefined),-1.71% (inactive)
19,Cc1ccc(NNC(=O)c2cccs2)cc1Cl,1.56% (inactive)
20,COc1cc(OC)c2c(-c3cccc(-c4cccc(N)c4)c3)cc(=O)oc2c1,4.55% (inactive)
21,COCCn1c(SCC(=O)N2CCCCCC2)nc2c(c1=O)SCC2,2.05% (inactive)
22,CCc1ccccc1NC(=O)Cc1cn(C)c2ccccc12,0.183% (inactive)
23,COc1cccc(OC)c1C(=O)Nc1ccc2c(c1)n(C)c(=O)n2C,9.32% (inactive)

row,SMILES,reporter increase
1,Cc1ccc(S(=O)(=O)NN=C2CC(C)(C)CC(=O)C2(C)C)cc1,-0.913% (inactive)
2,CN(C(=O)CSc1nnc(-c2ccc3c(c2)OCO3)o1)C1CCS(=O)(=O)C1 (centres undefined),1% (inactive)
3,CC1CCCC(NC(=O)c2cc(-c3ccncc3)nc3ccccc23)C1C (centres undefined),0.382% (inactive)
4,O=c1c2cc(-c3ccccc3)sc2nc2n1N=C(c1cccs1)CS2,-9.8% (inactive)
5,COC(=O)c1ccc(C(=O)NC2CC(C)(C)Cc3c2cnn3-c2ccc(F)cc2)nc1 (centres undefined),26.7% (active)
6,CCOCCCNC(=S)N1CCC(NC(=O)C2CCCCC2)CC1,-1.17% (inactive)
7,CN(C)c1ccc(/C=C/C(=O)c2ccc(C(C)(C)C)cc2)cc1[N+](=O)[O-],32.9% (active)
8,CC1(C)CC(=O)C=C(NCc2ccncc2)C1,1.27% (inactive)
9,CCN(C(=O)COC(=O)c1cc(S(=O)(=O)N2CCc3ccccc32)ccc1OC)C1CCS(=O)(=O)C1 (centres undefined),-1.41% (inactive)
10,Cn1ccc(=Nc2ccc(NC(=O)c3ccc(N=c4ccn(C)c5ccc([N+](=O)[O-])cc45)cc3)cc2)cc1,32.9% (active)
11,CC(C)CC1C(=O)N(Cc2cn(CC3CCCCC3)nn2)CCS(=O)(=O)N1Cc1ccc(-c2ccc(Cl)cc2)cc1 (centres undefined),-5.63% (inactive)
12,Cc1[nH]n(C(N)=S)c(=O)c1N=Nc1ccc(Cl)cc1Cl,-0.0505% (inactive)
13,CN1CCN(Cc2nc3c(c(=O)n(C)c(=O)n3C)n2Cc2cccc3ccccc23)CC1,-0.438% (inactive)
14,Cn1c(=O)n(C)c2cc(C(=O)Nc3ccc4c(c3)OCO4)ccc21,70.1% (active)
15,COc1ccc(-c2ccc(CN3C(CC(C)C)C(=O)N(Cc4cn(CC5CCCCC5)nn4)CCS3(=O)=O)cc2)cn1 (centres undefined),4.1% (inactive)
16,O=C(Nc1ccc(S(=O)(=O)N2CCc3ccccc3C2)cc1)c1ccccc1,-1.85% (inactive)
17,CC1CCN(c2ccc(C(=O)NCc3ccc4c(c3)OCO4)cc2[N+](=O)[O-])CC1,-1.89% (inactive)
18,COc1cccc(C(NC(C)=O)c2nc(-c3cnc4ccccc4c3)cs2)c1 (centres undefined),1.72% (inactive)
19,CC1(C)O[C@@H]2[C@H](O1)[C@@H](COS(=O)(=O)O)O[C@H]2n1ccc(=O)[nH]c1=O,2.9% (inactive)
20,CCOC(=O)[C@H]1[C@H]2COc3ccc(OC)cc3[C@@H]2N2C(=O)c3ccc(F)cc3NC(=O)[C@@]12C,7.58% (inactive)
21,c1ccc2cc3c(NCCN4CCOCC4)ccnc3cc2c1,102% (active)
22,COc1ccccc1CNC(=O)CNC(=O)c1cn(-c2ccccc2OC)c(=O)c2ccccc12,1.89% (inactive)
23,O=C(NCN1CCN(CCO)CC1)c1cnccn1,1.41% (inactive)

row,SMILES,reporter increase
1,CNC(=O)C(NC(=O)c1ccccc1)=C(C)C,-0.912% (inactive)
2,CC[C@@]12C(=O)N(c3ccccc3)C(=O)N1[C@H](c1ccc(Br)cc1)[C@@H]1C(=O)N(C(C)(C)C)C(=O)[C@@H]12,-1.3% (inactive)
3,Cc1ccc(OCC(=O)Nc2ccc(NC(=O)c3cccs3)cc2)c(C)c1,79.9% (active)
4,Cc1nc(-c2ccccc2)sc1-c1nnc(C2CC2)o1,0.986% (inactive)
5,CC(=O)Nc1ccc2nc(NC(=O)CS(=O)(=O)c3ccc(F)cc3)sc2c1,1.57% (inactive)
6,CCCCN(C)C(=O)c1ccc2c(c1)N(CC)C(=O)c1ccccc1S2(=O)=O,2.3% (inactive)
7,Cc1ccc(C)c(NC(=O)CCC(=O)N/N=C2/CC(=O)CC(C)(C)C2)c1,0.203% (inactive)
8,CC/C(=N/Nc1ccccc1)c1cnnc(SC)n1,0.994% (inactive)
9,COc1ccccc1C(=O)COC(=O)CSCC(=O)Nc1cc(C)on1,1.73% (inactive)
10,COCCn1cnc2c1c(=O)n(CC(=O)NN)c(=O)n2Cc1ccccc1,-0.206% (inactive)
11,Cc1ccc2c(c1)NC(=O)[C@@]1(C)[C@@H](c3ccccc3)[C@H]3COc4ccc(Cl)cc4[C@@H]3N1C2=O,19.6% (inactive)
12,O=C(Cc1ccccc1)Nc1ccc(C(=O)Nc2ccccc2C(=O)O)cc1,1.55% (inactive)
13,O=C(O)CC(Cc1ccccc1)C(=O)Nc1ccc([N+](=O)[O-])cc1 (centres undefined),-1.27% (inactive)
14,Cc1ccccc1Nc1nc(N)nc(CN2CCN(c3ccccn3)CC2)n1,1.95% (inactive)
15,CN(C)S(=O)(=O)c1ccc(N2CCCC2)c(C(=O)Nc2ccc(Br)cc2F)c1,-1.25% (inactive)
16,CC1CCCCN1C(=O)Cn1c(=O)oc2cc(S(=O)(=O)N3CCCCC3)ccc21 (centres undefined),-0.145% (inactive)
17,CN(CCO)C(=O)c1nc[nH]c1C(=O)N(C)Cc1ccccc1,1.82% (inactive)
18,CCc1nnc(NC(=O)C2CC(=O)N(c3ccc4c(c3)OCCO4)C2)s1 (centres undefined),1.58% (inactive)
19,O=[N+]([O-])c1cc(S(=O)(=O)Nc2cccc(Cl)c2)ccc1N=Nc1c(O)[nH]c2ccccc12,-5.47% (inactive)
20,Cc1ccc(S(=O)(=O)N2CCOCC2)cc1NC(=O)c1ccncc1,0.492% (inactive)
